Consider 40 sequences from PMC3737563, “Investigation of DNA sequence recognition by a streptomycete MarR family transcriptional regulator through surface plasmon resonance and X-ray crystallography”.

This test deals with T1, SCO3205 (MarR family regulator) (Streptomyces coelicolor, UniProt Q9KYU1 1-163).
T1 sequence: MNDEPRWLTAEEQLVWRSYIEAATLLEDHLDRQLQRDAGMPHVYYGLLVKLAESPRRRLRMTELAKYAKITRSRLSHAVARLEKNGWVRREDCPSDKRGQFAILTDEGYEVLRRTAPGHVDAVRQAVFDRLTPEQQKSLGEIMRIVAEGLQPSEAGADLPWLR
Put plainly: SPR (ReDCaT); 100 nM SCO3205 dimer; HBS-EP+ buffer: 10 mM HEPES pH 7.4, 150 mM NaCl, 3 mM EDTA, 0.05% (v/v) surfactant P20; 20 C; Biacore T200, ReDCaT SA chip; high values mean tight binding. The settings on record: protein: recombinant; tags: N-terminal His tag plus TEV site, not removed; chain copies: 2; label: biotin linker S6 hybridised to overhang; dsDNA, one strand shown.
For CATGGCTACTCCAATACTTGAACTCTCAA, the binding signal was 35.7 ± 0.566 %Rmax.
As to ACTCTCAATCTTTACGTGCCGTCAATCTA, the binding signal was determined as 3.05 ± 0.354 %Rmax.
The same measure for CGAGACGGTTCCTTGAACATTAAACA: 68.6 %Rmax.
CAATACTTGAACTCTCAATCTTTA: the binding signal is 101 %Rmax.
The same measure for TTTTGTTTAATGTTCAAGGAACCGTCTCG: 127.2 ± 0.636 %Rmax; for ACTCCAATACTTGAACTCTCAATCTTTA: 115 %Rmax.
For the sequence AAGAAGTTCAAGCTTCAACCAAAA, the binding signal was 95.2 %Rmax.
The same measure for ACGCCGATTTTGTTTAATGTTCAAGGAACCGT: 110 %Rmax.
Next, TTGATGTTGAATGTTCAACCAGTC: 118 %Rmax; ACGCCGATTTTGTTTAATGTTC: 5.1 %Rmax; ACGGCACGTAAAGATTGAGAGTTCAAGT: 80.4 %Rmax.
In the case of ACTCCAATACTTGAACTCTCAA, the binding signal was determined as 41.3 %Rmax.
For ACGCCGATTTTGTTTAATGTTCAAGGAACC, the binding signal was determined as 117 %Rmax.
Next, CGAGACGGTTCCTTGAACATTAAACAAAATCGGC: 112 %Rmax.
Take ACTCCAATACTTGAACTCTCAATC: the binding signal worked out at 92.7 %Rmax.
Next, ACGGCACGTAAAGATTGAGAGTTCAAGTATTG: 112 %Rmax.
For ACGGCACGTAAAGATTGAGAGTTCAAGTAT, the binding signal amounted to 87.9 %Rmax.
Next, CGAGACGGTTCCTTGAACATTAAACAAA: 68.4 %Rmax; ACTCCAATACTTGAACTCTC: 7.8 %Rmax; ACTCCAATACTTGAACTCTCAATCTTTACG: 119 %Rmax.
Next, ACGCCGATTTTGTTTAATGTTCAAGGAACCGTCT: 118 %Rmax.
In the case of ACTCCAATACTTGAACTCTCAATCTT, the binding signal stood at 116 %Rmax.
On to GACCTGTTCAAAGCTCAAGCAGAA, for which the binding signal amounted to 48.5 %Rmax.
Regarding ACTCCAATACTTGAACTCTCAATCTTTAC, the binding signal stood at 115.8 ± 0.283 %Rmax.
Next, TACTTGAACTCTCAATCTTTACGTGCCGT: 113.9 ± 0.424 %Rmax; TCAATCTACGCCGATTTTGTTTAATGTTC: 5 %Rmax.
Next, ACTCCAATACTTGAACTCTCAATCTTTACGTGCC: 110 %Rmax; ACGGCACGTAAAGATTGAGAGTTCAAGTATTGGA: 116 %Rmax.
On to ACTCCAATACTTGAACTCTCAATCTTTACGTG, for which the binding signal turned out to be 108 %Rmax.
As to ACGGCACGTAAAGATTGAGAGTTCAA, the binding signal was found to be 4.7 %Rmax.
Next, CGAGACGGTTCCTTGAACATTAAA: 22 %Rmax; ACGCCGATTTTGTTTAATGTTCAAGGAA: 94 %Rmax; CGAGACGGTTCCTTGAACATTAAACAAAATCG: 108 %Rmax.
With ACGGCACGTAAAGATTGAGAGTTCAAGTATTGGAGT, the binding signal was 110 %Rmax.
In the case of ACGCCGATTTTGTTTAATGTTCAA, the binding signal was found to be 29.9 %Rmax.
For ACTCCAATACTTGAACTCTCAATCTTTACGTGCCGT, the binding signal was 115 %Rmax.
Consider ACGCCGATTTTGTTTAATGTTCAAGGAAC, for which the binding signal was determined as 109.7 ± 0.566 %Rmax.
On to CGAGACGGTTCCTTGAACATTAAACAAAATCGGCGT, for which the binding signal was determined as 108 %Rmax.
The same measure for CGAGACGGTTCCTTGAACATTAAACAAAAT: 102 %Rmax; for ACGCCGATTTTGTTTAATGTTCAAGG: 81 %Rmax.
